# Compound activity from PubChem BioAssay.
# ELG1 DNA repair: qHTS screen for small molecules that inhibit ELG1-dependent DNA repair in human embryonic kidney (HEK293T) cells expressing luciferase-tagged ELG1. 330,000 compounds, 2.3% hits. Potency, µM (top dose mostly 46.1 µM), for inactives: top-dose activity change, negative = inhibition, hits mostly inhibitors. HEK293T ELG1-luciferase reporter, luminescence, 16 h; DNA damage induced by 5-fluorouridine; further: on the % scale 0 is the no-effect control and ±100 the full control effect; nearly all actives have a fitted effect of over 55% in size
#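 Luminescence from the luciferase reporter, measured 30 min after ONE-Glo reagent at room temperature, was the read-out. Beforehand, 2,000 cells per well were exposed for 16 hr at 37 °C to 5-fluorouridine together with compound or vehicle.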
# FLuc modulator: qHTS profiling assay for firefly luciferase inhibitor/activator using purifed enzyme and Km concentrations of substrates (counterscreen for miR-21 project); purified FLuc, Km substrates, luminescence inhibition; Potency, µM (highest dose often 57.5 µM), for inactives: at the highest dose activity change, negative = inhibition, usual class: inhibitors; 360,000 compounds, 6.9% hits; AID 588342, 2011;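 further: plate controls were vehicle for no effect and reference inhibitor for full effect; nearly all actives have a fitted effect of over 55% in size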
# Target sequence (P08659 whole entry, looked up): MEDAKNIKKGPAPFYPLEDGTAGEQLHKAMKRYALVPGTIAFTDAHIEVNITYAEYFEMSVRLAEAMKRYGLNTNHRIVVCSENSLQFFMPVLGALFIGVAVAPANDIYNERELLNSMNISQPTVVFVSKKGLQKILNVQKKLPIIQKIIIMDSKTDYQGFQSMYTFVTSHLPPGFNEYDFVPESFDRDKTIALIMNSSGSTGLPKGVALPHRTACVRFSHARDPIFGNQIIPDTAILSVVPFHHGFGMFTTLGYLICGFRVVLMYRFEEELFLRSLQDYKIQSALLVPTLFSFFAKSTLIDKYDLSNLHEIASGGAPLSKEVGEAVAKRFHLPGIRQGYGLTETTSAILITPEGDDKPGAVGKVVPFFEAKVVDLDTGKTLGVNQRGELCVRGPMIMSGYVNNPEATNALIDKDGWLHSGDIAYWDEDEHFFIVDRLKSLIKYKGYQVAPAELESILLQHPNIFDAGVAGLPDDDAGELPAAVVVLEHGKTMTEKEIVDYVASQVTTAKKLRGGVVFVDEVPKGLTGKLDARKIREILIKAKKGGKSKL
#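 Biochemical qHTS of compounds, final roughly 60 µM downward over six points, against 10 nM purified firefly luciferase using Km concentrations of substrates (10 uM D-luciferin, 10 uM ATP) in Tris acetate pH 7.5 buffer; luminescence output.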
# Rab9 prom act: qHTS Assay for Rab9 Promoter Activators; Huh7 Rab9 promoter-luciferase reporter, luminescence, 24 h; 320,000 compounds, 2.8% hits; Potency, µM (titrated, usually from 9.22 µM), without a hit: at the highest dose activation, negative = inhibition, hits mostly activators; further: % of control where 0% means no effect; nearly all actives have a fitted effect of over 60% in size
#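 Huh7 cells stably carrying a Rab9 promoter-luciferase reporter, 1500 cells per well in OP-MEM I with 10% FBS, treated with compound 24 hours at 37C. Luciferase activity read by luminescence after 10 minutes with Amplite reagent.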
# ELG1 genotox: qHTS screen for small molecules that induce genotoxicity in human embryonic kidney (HEK293T) cells expressing luciferase-tagged ELG1. HEK293T ELG1-luciferase reporter, luminescence, 16 h. Potency, µM (series often up to 46 µM), without a hit: at the highest dose activity change, positive = activation, hits mostly activators. 330,000 compounds, 1.3% hits. AID 504466, 2011; further: % of control where 0% means no effect; nearly all actives have a fitted effect of over 60% in size
#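 HEK293T cells expressing luciferase-tagged ELG1 were exposed to compound or DMSO vehicle for 16 hr at 37 °C and 5% CO2. Luciferase activity was then measured with ONE-Glo after 30 min at room temperature.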
# NPC1 prom act: qHTS Assay for NPC1 Promoter Activators. Huh7 NPC1 promoter luciferase reporter, 24 h. Potency, µM (doses to about 9.22 µM), without a hit: at the highest dose activation, hits mostly activators. 320,000 compounds, 2.4% hits; further: % of control where 0% means no effect; nearly all actives have a fitted effect of over 60% in size
#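 Luminescence read-out of NPC1 promoter-driven luciferase in stably transfected Huh7 cells; compounds delivered in DMSO and left 24 h at 37C, 5% CO2, qHTS titration format.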
# SMN2 splice enh: qHTS Assay for Enhancers of SMN2 Splice Variant Expression. HEK293 SMN2-luciferase splicing reporter, luminescence, 30-36 h. Potency, µM (series often up to 46.1 µM), for the others: at the top dose activity change, positive = activation, hits mostly activators. 210,000 compounds, 2.8% hits. AID 1458, 2008; further: % of control where 0% means no effect; nearly all actives have a fitted effect of over 55% in size
#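 HEK293 cells carry an SMN2 minigene-luciferase reporter in which exon 7 inclusion puts luciferase in frame. Cells were seeded at 2000 cells/well, attached for 10-12 hours, then exposed to compounds for 30-36 hours at 37C before ONE-Glo luminescence.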
# Numbers without * were called inactive; ? = inconclusive; · = not tested or not shown; [ ] = another dose, or the depositor's remark. An excerpt weighted towards active compounds, which were near 9.4% of everything screened. The call rests on the fitted dose curve; in most records, active means well fitted curve in the direction sought with a large enough effect; inconclusive means small, poorly fitted or top-dose-only effect, or another doubt; inactive means no such curve, though single readings can be large; an effect the other way counts as inactive or inconclusive. Potency means the concentration at half of the fitted maximal effect.
SMILES,ELG1 DNA repair,FLuc modulator,Rab9 prom act,ELG1 genotox,NPC1 prom act,SMN2 splice enh
O=C(COC(=O)Cc1c(Cl)cccc1Cl)NC1CCCC1,?,·,·,2%,·,·
O=C(CSCc1cnn(-c2ccccc2)c1-n1cccc1)NCc1ccc(F)cc1,·,6%,·,·,·,·
Cc1cc(C)cc(NC(=O)Cn2ncn3c(cc4ccccc43)c2=O)c1,25%,-2%,-5%,6%,-1%,-3%
O=C(NC1CCCC1)C(c1ccccc1)N(Cc1ccc2c(c1)OCO2)C(=O)Cc1cccs1 (stereo not drawn),?,2%,-5%,-8%,-5%,-8%
CCc1nc2sc3c(c2c(=O)o1)CCCC3,?,?,1%,?,0%,13%
COc1cccc(/C=N/NC(=O)c2cc3c(OC)cccc3[nH]2)c1OC,-27%,21µM*,-8%,-3%,2%,1%
CC(=O)n1cc(N(C(=O)CCl)c2ccc([N+](=O)[O-])cc2)c2ccccc21,23µM*,4%,-53%,-26%,-39%,·
O=S(=O)(c1cccc(-c2cn3cc(Cl)ccc3n2)c1)N1CCOCC1,-4%,?,-1%,-7%,-4%,·
Cc1ccc(OC(=O)c2cccc([N+](=O)[O-])c2)c(-n2nc3ccccc3n2)c1,?,?,2.8µM*,?,3.5µM*,13µM*
Cc1ccc(NC(=O)c2c(NC(=O)c3ccccc3Cl)sc3c2CCC3)cc1,·,-18%,·,·,·,-4%
CC(C)CNC(=S)N1CCN(c2nc(-c3ccc(Cl)cc3)cs2)CC1,?,-3%,-1%,-7%,-9%,·
O=C(COc1ccc(S(=O)(=O)NC2CCCCC2)cc1)Nc1ccc(C(F)(F)F)cc1,·,-5%,·,·,·,-5%
O=C(Nc1nnc(SCC(=O)N2CCOCC2)s1)c1ccccc1Cl,?,8.5µM*,?,13%,?,-7%
Cc1nn2c(-c3ccco3)ccnc2c1-c1ccc(F)cc1,·,?,·,·,·,1%
Cc1ccccc1NC(=O)CC(=O)Nc1ccccc1C,-10%,-4%,-11%,1%,-1%,·
O=C(Nc1ccccc1Br)c1ccc2nccnc2c1,?,6.7µM*,2µM*,0%,3.2µM*,·
CCOC(=O)c1sc(N)c(C(=O)OCC)c1C,?,21µM*,?,?,?,·
O=C(NCCCN1CCCC1=O)c1cn(-c2ccccc2)nc1-c1ccccc1,1%,11µM*,-4%,1%,-2%,·
COC(=O)N/N=C/c1ccc(Oc2ccccc2)cc1,?,15µM*,?,?,?,11µM*
O=C(Cn1c(=O)oc2cc(S(=O)(=O)N3CCCCC3)ccc21)Nc1cccc(Cl)c1,·,-12%,·,·,·,-3%
COc1cc(NC(=O)CSc2nc(C)c(C(=O)Nc3ccccc3)c(-c3ccc(OC)c(OC)c3)c2C#N)c(OC)cc1Cl,·,1%,·,·,·,1%
CCOC(=O)c1sc(=S)n(C)c1NC(=O)c1cccc(Br)c1,13µM*,-18%,1%,-10%,-1%,·
COc1ccc(OCc2cc(C(=O)NC(C)c3csc(C)n3)no2)c(Cl)c1 (stereo not drawn),?,13µM*,4.5µM*,7%[9.26 µM],?,·
O=C(CSc1nnc(-c2cccnc2)o1)Nc1ccccc1F,?,-1%,3.2µM*,?,3.2µM*,·
Cc1cccc(NC(=O)c2sc(-n3nc(C)c(CCC(C)C)c3C)nc2C)c1,·,-6%,·,·,·,·
CCc1nn(CCCC(=O)NCc2ccc(OC)c(OC)c2)c(=O)c2cc3occc3n12,·,-11%,·,·,·,-10%
